The record followed here is PubChem BioAssay (NCATS).

Each structure is given as a SMILES string. Records with an inconclusive call do not appear. Values without a mark were called inactive. Activity calls are given as the source filed them. Unless noted, the call rests on the fitted dose curve.

The target of the first assay is Cytochrome P450 2C19 (Homo sapiens) (UniProt P33261). The assay is described as follows: qHTS Assay for Inhibitors and Substrates of Cytochrome P450 2C19 (AID 899; active means well fitted inhibition curve with a large enough effect; further: nearly all actives have a fitted effect of over 60% in size; further: potency means the concentration at half of the fitted maximal effect). The settings on record: recombinant CYP2C19, luciferin-H EGE luminescence; series mostly up to 57.1 µM. The gist of the method: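 Luminescence readout of luciferin formed from 10uM Luciferin-H EGE (KM level) by 5 nM CYP2C19 in 50mM KPO4. 60 min NADPH-driven reaction at 37C after 10 min compound preincubation; data scaled to 57uM ketoconazole inhibition.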
Sequence of Cytochrome P450 2C19 (Homo sapiens) (P33261 whole entry, looked up): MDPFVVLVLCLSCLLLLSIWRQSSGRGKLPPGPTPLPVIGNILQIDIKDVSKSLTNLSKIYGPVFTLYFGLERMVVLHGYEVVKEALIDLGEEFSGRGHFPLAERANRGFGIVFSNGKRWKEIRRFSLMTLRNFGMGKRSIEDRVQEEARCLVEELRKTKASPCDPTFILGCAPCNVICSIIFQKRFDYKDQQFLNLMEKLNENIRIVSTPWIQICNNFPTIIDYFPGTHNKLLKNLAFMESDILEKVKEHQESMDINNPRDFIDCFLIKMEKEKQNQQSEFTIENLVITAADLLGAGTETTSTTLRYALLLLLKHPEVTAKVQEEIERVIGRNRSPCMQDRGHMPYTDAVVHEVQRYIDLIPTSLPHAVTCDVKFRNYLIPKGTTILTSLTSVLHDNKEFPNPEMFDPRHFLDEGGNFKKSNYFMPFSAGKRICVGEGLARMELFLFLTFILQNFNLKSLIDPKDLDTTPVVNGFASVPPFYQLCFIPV
(In general: Quantitative high-throughput screening tests each substance at several concentrations.)
Consider `Cc1ccccc1-c1cncnc1NCc1ccccc1`, for which the Potency was 2 µM (active).

In the case of `Fc1ccc(Nc2ncncc2-c2ccccc2C(F)(F)F)cc1`, the Potency is 7.94 µM (active).

As to `COc1ccc(-c2nc3cnc(N4CCN(C)CC4)nc3n(Cc3cccs3)c2=O)cc1`, the Potency entry is “inactive”.

For the molecule `Cc1ccccc1-c1nccc(NCc2cccs2)n1`, the Potency is 3.98 µM (active).

For the molecule `CS(=O)(=O)Nc1cccc(-c2ccc3ncnc(NC4CC4)c3c2)c1`, the Potency result is “inactive”.

As to `c1csc(CNc2ncnc3ccc(-c4ccoc4)cc23)c1`, the Potency is 6.31 µM (active).

System in the next assay: not listed separately
The assay is described as follows: qHTS Assay for Identification of Small Molecule Agonists for Hypoxia Response Element Signaling Pathway (AID 914; active means well fitted activation curve with a large enough effect in the signal ratio, with a control signal flat, not every such curve was filed as active; the % refers to the signal ratio; further: potency means the concentration at half of the fitted maximal effect; on activation: % of control where 0% means no effect). As to conditions: ME-180 (cervical carcinoma) HRE-bla reporter, beta-lactamase ratio, CoCl2, 17 h; activation: stronger effect = higher value. A digest of the protocol: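 Positive modulation of EC50 CoCl2-induced hypoxia response element signaling is measured in ME-180 cells with a beta-lactamase reporter. Compounds are titrated, incubation runs 17 hours, and %Activity derives from the blue/green ratio.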
Regarding `COc1ccccc1CCn1c(=O)c(-c2cccc(F)c2)nc2cncnc21`, the activation is -1.08%.

Consider `COc1ccc(Oc2ncc3nc(C)c(=O)n(C[C@H]4CCCO4)c3n2)cc1`, for which the activation is -5.29%.

Consider `CCNc1ncc2nc(-c3cccs3)c(=O)n(C)c2n1`, for which the Potency was 3.16 µM (active).

As to `COc1cccc(Nc2ncc3nc(C)c(=O)n(C4CC4)c3n2)c1`, the activation is -3.86%.

System in the next assay: not listed separately
The assay is described as follows: qHTS Assay for Lipid Storage Modulators (AID 1519). Further: on the % scale 0 is the no-effect control and ±100 the full control effect. As to conditions: Drosophila S3 cells, BODIPY lipid droplet/cell ratio, laser cytometry; at 57.5 µM (top of the series); cells loaded with oleic acid. The gist of the method: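 Cells seeded at 5,000 per well were treated with compounds over a concentration series and loaded with oleic acid (400 uM, as added). Lipid droplet fluorescence (488 nm excitation, 500-530 nm channel) was read by laser-scanning cytometry and normalized to 20 uM Triacsin C.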
As to `Cc1ccccc1-c1cncnc1NCc1ccccc1`, the activity change, negative = inhibition is 5.04%.

Turning to `CN(C)C(=O)c1ccc(-c2cc(NCc3cccnc3)ncn2)cc1`, the activity change, negative = inhibition was 3.91%.

With `Cc1noc(C)c1-c1cc(NCc2cccnc2)ncn1`, the activity change, negative = inhibition was 2.28%.

In the case of `CN(C)c1ncc2nc(-c3cc(F)cc(F)c3)c(=O)n(CCC#N)c2n1`, the activity change, negative = inhibition was 3.22%.

In the case of `c1nc(NC2CCNCC2)c2cc(-c3ccoc3)ccc2n1`, the activity change, negative = inhibition is 0.0897%.

Turning to `Fc1ccc(Nc2ncncc2-c2ccccc2C(F)(F)F)cc1`, the activity change, negative = inhibition was 3.62%.

Turning to `COc1ccc(-c2nc3cnc(Oc4ccccc4)nc3n(CCC#N)c2=O)cc1`, the activity change, negative = inhibition was 1.13%.

Take `COc1ccc(-c2nc3cnc(N4CCN(C)CC4)nc3n(Cc3cccs3)c2=O)cc1`: the activity change, negative = inhibition is 1.59%.

With `COc1ccc(-n2c(=O)c(-c3ccc(F)cc3)nc3cnc(N4CCOCC4)nc32)cc1`, the activity change, negative = inhibition is 4.12%.

With `Cc1noc(C)c1-c1nccc(N2CCOCC2)n1`, the activity change, negative = inhibition is 6.74%.

With `COc1ccccc1CCn1c(=O)c(-c2cccc(F)c2)nc2cncnc21`, the activity change, negative = inhibition was 6.88%.

On to `COCCn1c(=O)cnc2cnc(Oc3ccc(OC)cc3)nc21`, for which the activity change, negative = inhibition is 2.42%.

As to `O=c1c(-c2ccc(F)cc2)nc2cnc(Oc3ccccc3)nc2n1C1CC1`, the activity change, negative = inhibition was 0.468%.

`COc1ccc(Oc2ncc3nc(C)c(=O)n(C[C@H]4CCCO4)c3n2)cc1`: the activity change, negative = inhibition is -2.24%.

In the case of `CCNc1ncc2nc(-c3cccs3)c(=O)n(C)c2n1`, the activity change, negative = inhibition was -12.5%.

As for `COCCNc1nc(-c2ccccc2Cl)nc2ccccc12`, the activity change, negative = inhibition is 3.23%.

Regarding `CN(C)c1ccc(-c2ccc3ncnc(N(C)C)c3c2)cc1`, the activity change, negative = inhibition was 1.7%.

As to `COCCn1c(=O)c(C)nc2cnc(N(C)C)nc21`, the activity change, negative = inhibition was 4.96%.

With `COCCNc1ncnc2ccc(-c3cccc(NS(C)(=O)=O)c3)cc12`, the activity change, negative = inhibition is 1.59%.

As to `CC(=O)NCCNc1ncncc1-c1ccc(N(C)C)cc1`, the activity change, negative = inhibition was -9.91%.

In the case of `COc1ccc(Oc2ncc3nc(-c4ccc(OC)cc4)c(=O)n(C)c3n2)cc1`, the activity change, negative = inhibition is 2.79%.

With `CN1CCN(c2ncc3nc(-c4ccc(Cl)cc4)c(=O)n(-c4ccccc4)c3n2)CC1`, the activity change, negative = inhibition is 4.1%.

Take `CN1CCN(c2ccnc(-c3ccoc3)n2)CC1`: the activity change, negative = inhibition was 0.402%.

As for `Cc1ccccc1-c1nccc(NCc2cccs2)n1`, the activity change, negative = inhibition was 6.73%.

Consider `Cc1cccc(CNc2cc(-c3c(C)noc3C)ncn2)c1`, for which the activity change, negative = inhibition was 8.24%.

In the case of `O=c1cnc2cnc(Oc3cccc(Cl)c3)nc2n1C[C@H]1CCCO1`, the activity change, negative = inhibition is 5.57%.

With `CS(=O)(=O)Nc1cccc(-c2ccc3ncnc(NC4CC4)c3c2)c1`, the activity change, negative = inhibition is -3.87%.

On to `COc1ccc(-n2c(=O)cnc3cnc(N(C)C)nc32)cc1`, for which the activity change, negative = inhibition is 5.53%.

As for `COc1cccc(Nc2ncc3nc(C)c(=O)n(C4CC4)c3n2)c1`, the activity change, negative = inhibition was -5.91%.

Consider `COc1ccc2[nH]cc(CCNc3ncnc4ccc(-c5cccnc5)cc34)c2c1`, for which the activity change, negative = inhibition was -3.03%.

For `CC(=O)NCCNc1ncnc2ccc(-c3ccoc3)cc12`, the activity change, negative = inhibition is 1.77%.

`CNc1ncnc2ccc(-c3ccccc3CN(C)C)cc12`: the activity change, negative = inhibition is 4.45%.

For `c1csc(CNc2ncnc3ccc(-c4ccoc4)cc23)c1`, the activity change, negative = inhibition is -0.111%.

On to `COCCn1c(=O)c(C)nc2cnc(Oc3ccc(OC)cc3)nc21`, for which the activity change, negative = inhibition is 1.21%.

As for `c1cncc(CNc2ncncc2-c2cccnc2)c1`, the activity change, negative = inhibition is 2.51%.

Regarding `CN(C)C(=O)c1ccc(-c2cc(Nc3ccccc3)ncn2)cc1`, the activity change, negative = inhibition was 6.97%.

For the molecule `COCCNc1ncnc2ccc(-c3ccoc3)cc12`, the activity change, negative = inhibition is 0.0459%.

Turning to `COc1cccc(Cn2c(=O)cnc3cncnc32)c1`, the activity change, negative = inhibition is 1.18%.

Consider `CCNc1ncc2nc(-c3cn(C)c4ccccc34)c(=O)n(C)c2n1`, for which the activity change, negative = inhibition is 8.66%.

Take `COc1ccc(-c2nc3cnc(Oc4cccc(Cl)c4)nc3n(C3CC3)c2=O)cc1`: the activity change, negative = inhibition is -3.67%.
